In the supplement of paper PMC3724861:
This is one part of a sample in which hits are shown more often than they occur. How many sequences the whole screen found active is unknown. A number with no mark means an inactive call.

System: T1, Caupolican (Caup) homeodomain DNA-binding domain
T1 sequence: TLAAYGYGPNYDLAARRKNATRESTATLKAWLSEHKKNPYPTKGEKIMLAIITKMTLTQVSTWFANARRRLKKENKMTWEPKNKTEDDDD
Assay: PBM E-score (8-mer, recovered from the published 9-mer minima) (E-score (dimensionless, -0.5 to 0.5)); Drosophila protein; higher = stronger relative binding preference, active = 0.31 or more
Procedure, shortened: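 Caup's homeodomain DNA-binding domain (residues 214-303) was produced by in vitro transcription and translation and applied at 100 nM to custom-designed protein binding microarrays. Each value is an enrichment score giving relative binding preference for a short DNA word; higher means stronger. Published 9-mer scores were the minimum of their two constituent 8-mer scores, and the 8-mer values were recovered from those minima. A cutoff of 0.31 marks candidate binding sequences.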

Row | Sequence | PBM E-score
1 | GAATCGGA | -0.0551
2 | CAACATTC | 0.0579
3 | CTGACATC | 0.28
4 | GAGGTACA | 0.326 (active)
5 | GCCGTATA | 0.0675
6 | ATTCGGAA | 0.0171
7 | CATGTCGC | 0.363 (active)
8 | GGTTGTCA | 0.331 (active)
9 | CTGCCGTC | -0.128
10 | GATGTTAA | 0.28
11 | CCATGCAC | -0.0759
12 | ACAAACAG | 0.258
13 | ATTCATGG | -0.039
14 | TCACAAGA | 0.131
15 | AAGAGAAG | -0.0176
16 | GTAACGTA | 0.198
17 | AACCCCCG | -0.284
18 | AACCCGCA | -0.135
19 | GTGTGAAC | 0.0865
20 | AGTTGGCC | -0.159
21 | CTGACAAC | 0.281
22 | ATTAGCGG | -0.0813
23 | CTTGTAAA | 0.365 (active)
24 | CAAGGCGA | -0.0101
25 | AGACAACT | 0.191
26 | AGTACACA | 0.342 (active)

Row | Sequence | PBM E-score
27 | GTGTACGA | 0.226
28 | GCATCTAC | 0.0527
29 | CACACCGG | -0.087
30 | CACAAGGA | 0.109
31 | TCCACACA | 0.0566
32 | GTCGTGTA | 0.386 (active)
33 | CCCCAGCG | -0.312
34 | CTCACAGC | -0.124
35 | GAGCTCTA | -0.0532
36 | CGTACTAG | 0.107
37 | ACATGGTC | 0.285
38 | ATGTCAGG | 0.209
39 | ATGACAGC | 0.202
40 | CACGTGAA | 0.00852
41 | ACGTGTCG | 0.301
42 | ACATGCTA | 0.352 (active)
43 | CAATGACC | 0.065
44 | AGTGTAAA | 0.13
45 | ACATGACC | 0.303
46 | ACATATCA | ≥ 0.321 (active)
47 | CTCGTGAA | 0.027
48 | CGTATGTA | 0.289
49 | TGTATACA | ≥ 0.356 (active)
50 | ATTGTTAC | 0.307
51 | GGGCGCAA | -0.179
52 | GCATGAGC | -0.0712

Row | Sequence | PBM E-score
53 | AGTGACAT | 0.354 (active)
54 | AATTAACT | 0.117
55 | GTTACATA | 0.365 (active)
56 | TACGCTCA | -0.00447
57 | ACCAACCC | -0.0241
58 | TATCGCAA | 0.0789
59 | TCATATAA | 0.184
60 | GGATGTAC | 0.305
61 | CCATCATA | 0.02
62 | AATGCATA | 0.0394
63 | AAACATAG | 0.267
64 | CCTCTGTC | -0.0145
65 | CTGGTAAG | -0.00689
66 | CGAAGTCC | -0.149
67 | ATCAACAA | 0.289
68 | ATCACATG | 0.286
69 | CATGTTAC | 0.42 (active)
70 | AACAAAGA | 0.0783
71 | AATGTCTA | 0.242
72 | GAACATAA | 0.282
73 | GACAAAGA | 0.13
74 | CGGTCTGA | -0.0584
75 | AGTTGTCC | 0.235
76 | ACATGTAT | 0.469 (active)
77 | AGGTACAA | 0.345 (active)
78 | CGGCCCTC | -0.331

Row | Sequence | PBM E-score
79 | TGCGACAA | 0.148
80 | ATCATGCA | 0.103
81 | CAAGTATC | 0.148
82 | ACATTACA | ≥ 0.37 (active)
83 | AGCGTGTA | 0.355 (active)
84 | CCACTCGG | -0.158
85 | CTAACATC | 0.208
86 | TGTATCAA | 0.315 (active)
87 | ATTGAAAA | 0.0968
88 | ACATGGTG | 0.366 (active)
89 | ATGTTTGG | 0.229
90 | CTGTTGTC | 0.256
91 | ACAATGTA | 0.285
92 | CAAAGTAC | 0.172
93 | CCAACATA | 0.211
94 | GCGCTGCC | -0.257
95 | CATACAAC | 0.27
96 | CCGTGTAG | 0.286
97 | ATTGTTTC | 0.143
98 | GTTATTTA | 0.201
99 | CGATGTGC | -0.0367
100 | ACAACACT | 0.326 (active)
101 | AGAACACT | 0.108
102 | AACACGAC | 0.321 (active)
103 | ATTTCTCA | 0.0413
104 | CTTACAAC | 0.333 (active)

Row | Sequence | PBM E-score
105 | CCTGTATA | 0.142
106 | GCATACAA | 0.247
107 | GATGCATA | 0.0414
108 | AGTCATAA | 0.146
109 | AAGATGGC | -0.0976
110 | GGACATCA | 0.234
111 | GTATGACA | 0.312 (active)
112 | CATGTTGA | 0.38 (active)
113 | ACGAACCT | -0.0743
114 | CTCTGGGC | -0.214
115 | CTATTAGC | 0.0355
116 | AGATCCAT | -0.0856
117 | GTACAACA | 0.429 (active)
118 | ACATGACG | 0.297
119 | ACCTTCGT | -0.0522
120 | ACCCATCG | -0.0141
121 | GCCGGGGA | -0.241
122 | AAACATGA | 0.409 (active)
123 | CTCTCAGC | -0.19
124 | ACGTTTGG | 0.0157
125 | CCTACAAC | 0.21
126 | CACATGTA | 0.42 (active)
127 | GATATGAA | 0.0673
128 | ACTAGCGC | -0.134
129 | CGATTCAG | -0.0377
130 | CGTGTTTA | 0.319 (active)

Row | Sequence | PBM E-score
131 | CAAATGTC | 0.141
132 | CATATACA | 0.298
133 | GCTTCTGA | -0.0992
134 | CGCCCCCA | -0.285
135 | TGTCAACA | ≥ 0.324 (active)
136 | AGTACAGC | 0.167
137 | CCGATAAC | 0.0305
138 | ATGTATCC | 0.332 (active)
139 | TACTAACA | 0.253
140 | AATGTTCA | 0.244
141 | CTTGTAGC | 0.271
142 | GGTATGTA | 0.277
143 | ACAAGACA | ≥ 0.352 (active)
144 | CCCCTCGC | -0.261
145 | AATTAAGG | 0.0103
146 | CCGGGAGC | -0.282
147 | AATCGGTG | 0.0507
148 | GTAGAGGA | 0.00507
149 | AGCACACG | 0.042
150 | AAGCACCG | -0.0685
151 | CGTCTAAG | -0.13
152 | AAAAACAT | 0.296
153 | TTCAACAA | 0.299
154 | ACAAGCAT | 0.377 (active)
155 | ACTAGCCA | 0.0322
156 | CTTGTACA | 0.44 (active)

Row | Sequence | PBM E-score
157 | AATTAACA | 0.326 (active)
158 | CATCACGA | 0.107
159 | TGTAGACA | ≥ 0.313 (active)
160 | AGTGTATA | 0.14
161 | AACATAAG | 0.268
162 | GGTATTGA | 0.058
163 | AATGTACC | 0.192
164 | GAGCAACA | 0.0811
165 | ACATGCAC | 0.393 (active)
166 | ACACATGT | 0.372 (active)
167 | AACATATA | 0.323 (active)
168 | GGGGTAAC | -0.00369
169 | GTACACAC | 0.331 (active)
170 | AAAACATT | 0.252
171 | CCTGTTCC | 0.0821
172 | ACGTGTGG | 0.0393
173 | CAAAGCGC | -0.207
174 | GCATAATA | 0.169
175 | GTTAGTAA | 0.177
176 | ACAGTTTG | 0.0438
177 | TATGTAGA | 0.226
178 | AAACTCGA | 0.0205
179 | CATGTCAA | 0.422 (active)
180 | CAACAAGA | 0.241
181 | CAACATAA | 0.295
182 | CAATGTCA | 0.293

Row | Sequence | PBM E-score
183 | CCAATGGA | -0.156
184 | TCCATGCA | -0.0253
185 | CTGATTTA | 0.138
186 | ACGTGGCG | -0.111
187 | ACCGGCGA | -0.156
188 | AGTGATAA | 0.126
189 | CACGTAAG | 0.0839
190 | GTTCAACA | 0.198
191 | CTGTCACA | 0.167
192 | ATGGGTCG | -0.0702
193 | CAACGTGA | 0.0867
194 | GTAAGAGA | 0.016
195 | ATGAAAAA | 0.0536
196 | ACCCCATC | -0.158
197 | GTACCGTA | 0.0122
198 | AGACATAT | 0.264
199 | TATTGACA | 0.322 (active)
200 | CCAACACG | 0.237
201 | TATGTAAA | 0.327 (active)
202 | CGGTGTTA | 0.179
203 | CGTTATAC | 0.0592
204 | AGCATGCC | -0.0456
205 | ATGTCACA | 0.39 (active)
206 | GACGTGGA | -0.0891
207 | ATCGTACA | 0.349 (active)
208 | ACACATAT | 0.323 (active)

Row | Sequence | PBM E-score
209 | GATGTCGC | 0.201
210 | ACAACACG | 0.387 (active)
211 | AAACAAAA | 0.189
212 | AGTATACA | 0.309
213 | ATCAAAAT | 0.131
214 | CGGATGGC | -0.0761
215 | GGTATACA | 0.183
216 | ATGGTACA | 0.32 (active)
217 | AATGTTAG | 0.253
218 | CCTACACG | 0.18
219 | AGTCGAAA | 0.0145
220 | GCGTAATA | 0.076
221 | AGTTTTCC | -0.0223
222 | AGCACGTG | 0.082
223 | CTCACGAA | 0.0184
224 | CAAGTTAA | 0.137
225 | GATTGTAA | 0.205
226 | ACTGCCGG | -0.163
227 | GAAGACTC | -0.0665
228 | CTGTATCA | 0.15
229 | GTCATCTA | 0.0593
